A selection: hits, their analogues and other compounds. The true share with any hit is near 4.9%.
Platelet DG rel – inhibitors of platelet dense granule secretion, primary screen, cell-based, MLPCN, human platelets; human platelet-rich plasma, SFLLRN dense granule ATP release, luminescence; inhibition, %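 (compounds screened at 7.5 µM in platelet-rich plasma)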; 300,000 compounds, 0.22% hits; AID 1663, 2009;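 active = mean replicate score, as percent of positive control, at or above 50; inconclusive = mean below 50 but at least one replicate at or above 50; inactive = mean and every replicate below 50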
HSF1 inhib – HSF1 inhibitors in luciferase reporter cells, primary screen, cell-based, NIH3T3, luminescence | NIH3T3-HGL HSE-luciferase, MG132-induced, luminescence 8 h; stronger effect = lower value | activity change, negative = inhibition, % at 7.5 µM (by protocol) | 300,000 compounds, 0.77% hits;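 active = more than half of replicate wells show activity change below -50%, luminescence cut by over half; inconclusive = some wells, but at most half, below -50%; inactive = no replicate well below -50%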;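 note: luciferase reports HSF-1 transcriptional activity via heat shock element; 0% = median of DMSO wells and -100% = zero luminescence signal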
HSP90 inh – HSP90 inhibitors, primary screen, cell lysate, luminescence | Rabbit reticulocyte lysate, luciferase refolding luminescence, 3 h | inhibition, % at 5.6 µM | 290,000 compounds, 0.91% hits | AID 1789, 2009;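 active = inhibition above the screen-wide mean plus 3 SD, computed separately per campaign, cut at about 16% in these data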;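 note: 0% = DMSO wells and 100% = 60 µM geldanamycin wells; inhibitors lower the luminescence because luciferase stays unfolded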
dFosB activator – activators of delta FosB homodimer, primary screen, biochemical, fluorescence polarization, TAMRA-CDK5 oligo, single point; Protein FosB (Mus musculus), P13346; purified delta FosB; percent of positive-control signal above neutral wells; activation, % at 25 µM; 340,000 compounds, 0.99% hits; AID 493131, 2011;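 active = mean activation above about 17%, with every replicate also reaching it, limit read from the data, passing the limit was not always enough; inconclusive = only one of the two conditions met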
Target sequence (P13346 whole entry, looked up): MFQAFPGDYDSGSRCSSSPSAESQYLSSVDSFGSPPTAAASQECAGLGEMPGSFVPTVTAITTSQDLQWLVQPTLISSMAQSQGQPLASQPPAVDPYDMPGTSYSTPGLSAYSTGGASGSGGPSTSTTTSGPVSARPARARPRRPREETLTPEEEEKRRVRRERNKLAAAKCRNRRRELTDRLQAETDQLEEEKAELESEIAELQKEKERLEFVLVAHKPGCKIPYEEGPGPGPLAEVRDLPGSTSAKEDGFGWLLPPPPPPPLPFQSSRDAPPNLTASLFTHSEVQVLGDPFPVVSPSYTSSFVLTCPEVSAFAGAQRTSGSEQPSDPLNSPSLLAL
HSF-1 act – HSF-1 activators, primary screen, NIH3T3-HGL cells, MG132 stress, luminescence, single point | NIH3T3-HGL HSF-1 luciferase reporter, 8 h; 100% = twice DMSO control signal | activation, % at 9 µM | 300,000 compounds, 1.7% hits;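 active = mean replicate activation of at least 50% with a set share of replicates each reaching 50%; inconclusive = only one of those two conditions met; inactive = mean below 50% and too few replicates reaching it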;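 note: 0% = median of the neutral control wells and 100% = twice that signal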
MPTP block – mitochondrial permeability transition pore inhibitors, primary screen, biochemical, isolated mouse mitochondria, absorbance; Ca2+ swelling absorbance, 30 min; inhibition, % at 10 µM; 360,000 compounds, 1.4% hits;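 active = inhibition of 50% or more, scaled per plate between neutral and stimulator controls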;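 note: 0% = DMSO wells given calcium and 100% = 1 mM EGTA wells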
Rh123 counter – fluorescence retest of MPTP screen hits in isolated mitochondria, single concentration | 5,000 compounds, 78% hits | AID 624504, 2012 | shares compounds with MPTP block | inhibition, % at 10 µM | membrane potential, Rhodamine 123 fluorescence; in the data active = inhibition above about 22%;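 note: 0% = DMSO vehicle and 100% = positive control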
MPTP swell DR – mitochondrial permeability transition pore inhibitors, dose response, biochemical, absorbance, uHTS hits; shares compounds with MPTP block; isolated mitochondria swelling; 780 compounds, 58% hits; IC50, µM; in the data active = IC50 below about 20 µM
MPTP counter DR – fluorescent counter-screen in isolated mitochondria, dose response, counter-screen for MPTP inhibitor project, biochemical, fluorescence, uHTS hits. shares compounds with MPTP block. 780 compounds, 49% hits. isolated mitochondria counterscreen, fluorescence read-out. IC50, µM; in the data active = IC50 below about 80 µM
Starred values were filed as active, the others as inactive; ? = inconclusive; nt = no result given; + = active, no number.

SMILES | Platelet DG rel | HSF1 inhib | HSP90 inh | dFosB activator | HSF-1 act | MPTP block | Rh123 counter | others
Cc1ccc2cc(NC(=O)c3cccc(F)c3)ccc2n1 | 11.1 | 42.7 | 4.8 | -9.4 | 35.6 | 0.7 | nt
OCC1CCCN(C(=S)Nc2ccc(OC(F)F)cc2)C1 (stereo unspecified) | -2.2 | 8.7 | 2.1 | 0.3 | 16.0 | 1.0 | nt
O=C(CCCN1C(=O)/C(=C\c2cccs2)SC1=S)Nc1cc([N+](=O)[O-])ccc1O | -2.1 | -7.5 | -0.6 | 26.4* | 9.3 | 73.6* | 63.5*
O=C(Nc1cccc(Cl)c1)ON=C1c2ccccc2-c2ccccc21 | -2.2 | 5.6 | 2.7 | -15.6 | 9.8 | 86.2* | 86.7*
C=CCNC(=O)c1ccc(OC2CCN(S(=O)(=O)N(C)C)CC2)cc1 | 4.2 | 16.6 | 1.0 | -10.4 | 28.0 | 0.4 | nt
COc1ccc(N2C(=O)c3ccccc3C2=O)cc1 | 7.0 | 5.3 | -1.6 | -8.1 | 32.2 | -0.7 | nt
O=C(Nc1oc2ccccc2c(=O)c1-c1ccc(Cl)cc1)c1ccco1 | 1.3 | 8.5 | 6.0 | -6.3 | 35.7 | -0.1 | nt
Cc1ccc(SCCNC(=S)Nc2ccc(C)c(C)c2)cc1 | -5.0 | 1.7 | -0.1 | -9.9 | 8.0 | 72.1* | 91.4*
Cc1c(Cl)cccc1NC(=S)NCc1ccccc1Cl | 21.9 | 2.1 | 1.4 | -4.3 | 14.4 | 84.2* | 94.4*
O=C(Nc1ncccc1O)c1ccc(Cl)c(S(=O)(=O)N2CCCC2)c1 | nt | nt | nt | nt | nt | -0.4 | nt
CCOC(=O)c1sc(NC(=O)c2cccc(S(=O)(=O)N(CC)CC)c2)cc1C | 3.8 | 6.3 | 0.9 | -10.2 | -5.2 | 51.2* | 10.8 | MPTP swell DR=>100;MPTP counter DR=<2.5*
CC(/C=N/NC(=O)CSc1nc(C)cc(C)n1)=C\c1ccccc1 | -2.2 | -6.2 | -5.2 | -15.2 | 14.2 | 50.5* | 52.6*
COc1ccc(Nc2nc(N3CCCC3)c3ccccc3n2)cc1 | -3.0 | 0.1 | 6.3 | 59.1* | -10.9 | 102.8* | 100.5*
Cc1ccc2nc(SC(C)C(=O)Nc3cccc([N+](=O)[O-])c3)[nH]c2c1 (stereo unspecified) | 2.3 | 9.0 | -5.2 | -1.3 | 16.2 | 58.7* | 84.9*
O[C@@H](c1cc(C(F)(F)F)nc2c(C(F)(F)F)cccc12)[C@H]1CCCCN1 | -1.8 | 6.0 | nt | -150.6 | 6.6 | 97.4* | -20.6
COc1ccccc1CC(=O)c1ccccc1OC | nt | nt | nt | 1.4 | nt | -1.4 | nt
CN1/C(=C\C=C2/SC(=S)N(CC(=O)O)C2=O)C(C)(C)c2ccccc21 | 19.5 | 4.6 | -0.9 | ? | -10.5 | 75.1* | 12.4
O=C(Cc1ccc([N+](=O)[O-])cc1)Nc1ccc(Cl)cc1 | 19.8 | -1.3 | -1.1 | -7.5 | 22.6 | 68.5* | 75.6*
COc1ccc(-[n+]2c(C)cc(/C=C3\Sc4ccccc4N3C)cc2C)cc1 | -3.5 | -8.6 | 2.3 | 28.6* | 1.3 | 94.6* | 96.7*
COc1ccccc1N=Nc1nc(-c2ccccc2)c(-c2ccccc2)[nH]1 | 3.1 | -3.4 | 0.2 | -11.7 | -7.0 | 22.6 | nt
O=C1/C(=C\c2cccc(O)c2O)SC(=S)N1Cc1ccccc1 | -4.1 | 7.4 | 1.7 | -3.9 | 10.5 | 91.6* | 45.8*
CCN1C(=O)/C(=C2\SC(=S)N(NC(=O)c3ccccc3O)C2=O)c2ccccc21 | -8.5 | -1.7 | 1.1 | -2.6 | 2.1 | 87.1* | 32.5*
CC(=O)Nc1ccc(CN2C(=O)C(Cc3ccccc3)ON=C2c2cccc(F)c2)cc1 (stereo unspecified) | nt | nt | nt | nt | nt | -1.8 | nt
S=C(NCCSCc1ccc(Cl)cc1Cl)Nc1ccccc1 | nt | 35.4 | 0.0 | -4.8 | 51.8* | 96.9* | 105.0*
COc1ccccc1/C=N/NC(=Nc1ccc(C)cc1)c1nc2ccccc2s1 | -3.8 | -5.8 | 9.9 | nt | 3.7 | nt | nt

Compound activity (PubChem BioAssay)
